Records with an inconclusive call do not appear. Where a call stands in place of a potency, no number is given. The source made the active and inactive calls. The call rests on the fitted dose curve; in most records, active means well fitted inhibition curve with a large enough effect; inconclusive means small, poorly fitted or top-dose-only effect; inactive means flat fitted curve, though single readings scatter.
These molecules were tested against Calcium and integrin-binding protein 1 (Homo sapiens) (UniProt Q99828) (assay: Primary qHTS for Identification of Calcium Integrin Binding Protein 1 (CIB1) Competitor (AID 1508620;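 further: GST tagged CIB1 binding a fluorescein labelled alphaIIb integrin peptide tracer; top concentration of the series differs between compounds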)). Conditions: CIB1-GST / FITC-alphaIIb peptide fluorescence polarization; series mostly up to 114 µM.
Excerpt: Assay Provider: Ulhas P. Naik, PhD Sidney Kimmel Medical College Thomas Jefferson University, Philadelphia, PA Primary function of platelets is to maintain hemostasis. At the site of vascular injury, platelets adhere to adhesive proteins such as collagen and von Willebrand factor. Adherent platelets are activated and generate soluble platelet agonists such as thrombin, ADP and thromboxane A2. Following exposure of circulating platelets to these agonists, results in platelet shape change, granule secretion and activation of platelet integrin alphaIIb-beta3. Ligand binding to activated integrin alphaIIb-beta3 triggers outside-in signaling, leading to platelet aggregation, stabilization of platelet plug, and clot retraction. Upon atherosclerotic plaque rupture also causes platelet plug formation, which underlies a number of cardiovascular diseases such as myocardial infraction and stroke. A number of anti-platelet drugs such as aspirin, clopidogrel, prasugrel, vorapaxar, and eptifibatide are currently available to prevent the thrombotic complications. However, these anti-platelet agents have several limitations including inherent variability in individual responses, developing resistance, and serious bleeding side effects. For these reasons they are not suitable for long-term protection. Based on the experiences with current anti-platelet drugs, it appears that the most useful therapeutic approach is to intersect the secondary responses such as integrin outside-in signaling or recruitment of platelets by TxA2 and secreted ADP. Compounds, which can largely preserve the primary hemostatic function of platelets but inhibit secondary response will be most desired therapeutic agents for treatment of cardiovascular disease. CIB1 is a calcium integrin binding protein, which specifically interact with the alphaIIb subunit of integrin alphaIIb-beta3. Binding of CIB1 to alphaIIb regulates the outside-in signaling in platelets, which is needed for thrombus stabilization and thrombus growth. […] Therefore, we propose that discovery of a small molecule that can prevent the association of CIB1 and alphaIIb-beta3 will be a potential anti-platelet agent that can block the thrombus formation without undue effect on hemostasis. Reference: [1] Naik MU, Nigam A, Manrai P, et al. CIB1 deficiency results in impaired thrombosis: the potential role of CIB1 in outside-in signaling through integrin alpha IIb beta 3. J Thromb Haemost.
PROTOCOL TABLES SEQUENCE No. (1, 2, 3, etc.); […] (e.g., Cells, Incubation, Reagent, etc.); VALUE and DESCRIPTION. 1; Reagent; 3 uL; Protein or buffer (4/3x) 2; Compound; 46 nL; Control inhibitor / compound library 3; Time; 15 min; Room temperature incubation 4; Reagent; 1 uL; Fluorescent labeled peptide (4x) 5; Time; 1000 rpm; Centrifuge 6; Time; 15 min; Room temperature incubation 7; Detection; Ex 480/ Em 540; ViewLux Fluorescence Read NOTES (numbers refer to sequence above) 1; Protein Mixture: C1B1-GST (final concentrations of 1 uM). […] 3; Room temperature incubation. 4; Fluorescent Labeled Peptide: FITC-aIIb (final concentration of 100 nM). Sequence of alphaIIb peptide: Acetyl-[…]-FITC (purity is 95.83%). 5; Centrifuge 1000 rpm (164 g) for 15 seconds. 6; Room temperature incubation. 7; ViewLux Fluorescent Polization Read: excitation = 480(20) / emission = 540(25) S and P; FITC Dichroic mirror.

Sequence of Calcium and integrin-binding protein 1 (Homo sapiens) (Q99828 whole entry, looked up): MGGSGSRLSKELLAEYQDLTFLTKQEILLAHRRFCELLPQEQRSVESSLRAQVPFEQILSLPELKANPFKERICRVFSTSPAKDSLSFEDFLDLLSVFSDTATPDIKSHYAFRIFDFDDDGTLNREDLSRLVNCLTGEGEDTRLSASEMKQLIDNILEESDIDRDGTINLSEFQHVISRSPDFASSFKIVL

Compound	Potency
CO[C@@H]1[C@H](O)[C@@H](O[C@@H]2C[C@H]3CC[C@@H]4C(CC[C@]5(C)[C@@H](C6=CC(=O)OC6)CC[C@]45O)[C@@]3(C)[C@H](O)C2)O[C@H](C)[C@@H]1O (stereo not given in full)	inactive
Cc1c(Cl)c(OCC(=O)N2CCN(C)CC2)nc2sc(C(=O)NC3CC3)c(N)c12	inactive
c1cncc(OC[C@@H]2CCN2)c1	inactive
CN1CCC2=C(C1)c1ccccc1Cc1ccccc12	inactive
CCOP(=O)(OCC)Oc1ccc2c(C)cc(=O)oc2c1	inactive
CC(C)[C@H](NC(=O)c1nn(Cc2ccc(F)cc2)c2ccccc12)C(N)=O	inactive
C1=C(c2cnc[nH]2)c2ccsc2CC1	inactive
CNc1ccc2oc(C[C@H]3O[C@@]4(CC[C@H]3C)O[C@H](C(C)C(=O)c3ccc[nH]3)[C@H](C)C[C@H]4C)nc2c1C(=O)O (stereo not given in full)	inactive
Cc1cccc(NC(=O)c2ccc(C(F)(F)F)cc2C(=O)O)n1	inactive
C=C(CO)C(=O)O[C@H]1CC(=C)[C@@H]2C[C@H](O)C(=C)[C@@H]2[C@H]2OC(=O)C(=C)[C@@H]21	inactive
CC1=CC(=O)[C@@H](O)[C@@]2(C)C1C[C@H]1OC(=O)[C@H](O)[C@@]3(O)[C@@H](C)[C@@H](O)[C@H](O)C2[C@@]13C (stereo not given in full)	inactive
C=C[C@H]1CN2CCC1C[C@H]2[C@H](O)c1ccnc2ccccc12 (stereo not given in full)	inactive
NC(=O)[C@@H](CC1CC1)[C@@H](CCC(F)(F)F)C(=O)N[C@H]1N=C(c2ccccc2)c2cccc(F)c2NC1=O	inactive
CCCN(CCC)CCc1ccc(OC)c(OCCc2ccccc2)c1	inactive
CCC(C)/C=C(C)/C=C/C1=CC2=C(Cl)C(=O)C(C)(OC(C)=O)C(=O)C2=CO1 (stereo not given)	inactive
C[C@@H]1O[C@@H](OC2CCC3(C=O)C(CCC4C3CCC3(C)C(C5=CC(=O)OC5)C(O)CC43O)C2)[C@H](O)[C@H](O)[C@H]1O[C@@H]1O[C@H](CO)[C@@H](O)[C@H](O)[C@H]1O (stereo not given in full)	inactive
Cc1ccccc1C1=CCN(C)CC1	inactive
COC1CC(O[C@H]2CC[C@@]3(C)C(CCC4C3CC[C@]3(C)[C@@H](C5=CC(=O)OC5)CC[C@]43O)C2)OC(C)C1O (stereo not given in full)	inactive
CCCCn1cc(C(=O)c2cccc3ccccc23)c2ccccc21	inactive
CCC(C)C1NC(=O)C(C(C)=O)=C1O (stereo not given)	inactive

Compound	Potency
CC(=O)O[C@@H]1[C@@H](O)[C@H]2O[C@@H]3C=C(C)[C@@H](O)C[C@]3(CO)[C@]1(C)[C@]21CO1	inactive
CC(C)[C@H]1OC(=O)[C@H](Cc2ccccc2)N(C)C(=O)[C@@H](C(C)C)OC(=O)[C@H](Cc2ccccc2)N(C)C(=O)[C@@H](C(C)C)OC(=O)[C@H](Cc2ccccc2)N(C)C1=O	inactive
CC[C@H]1C[C@@H]2CC[C@@H](O2)[C@@H](C)C(=O)O[C@H](CC)C[C@H]2CC[C@H](O2)[C@H](C)C(=O)O[C@@H](C)C[C@@H]2CC[C@@H](O2)[C@@H](C)C(=O)O[C@H](CC)C[C@H]2CC[C@H](O2)[C@H](C)C(=O)O1	inactive
Cc1ccccc1CN1CCC(N2CCC(n3c(=O)[nH]c4ccccc43)CC2)CC1	inactive
C[N@@+]1(CC2CC2)CC[C@]23c4c5ccc(O)c4O[C@H]2C(=O)CC[C@@]3(O)[C@H]1C5	inactive
N#CC(O[C@@H]1O[C@H](CO)[C@@H](O)[C@H](O)[C@H]1O)c1ccccc1 (stereo not given in full)	inactive
CC1=CC2(O)/C=C/C(C)(O)C(O)C(O)/C=C/C(=O)OC23C(=O)NC(CC(C)C)C3C1C (stereo not given)	inactive
CC(=O)OC[C@]12C[C@H](OC(=O)CC(C)C)C(C)=C[C@H]1O[C@@H]1[C@H](O)[C@@H](O)[C@@]2(C)[C@]12CO2	inactive
CN1CN(c2ccccc2)C2(CCN(CCCC(=O)c3ccc(F)cc3)CC2)C1=O	inactive
Cc1c(N2C(=O)[C@@H]3[C@H](O)CCN3C2=O)ccc(C#N)c1Cl	inactive
CN1CCc2cc3c(cc2[C@H]1[C@@H]1OC(=O)c2c1ccc1c2OCO1)OCO3	inactive
CN(Cc1cccc(-c2ccncc2)c1)C(=O)Oc1ccc(-c2ccc(C(N)=O)cc2)cc1	inactive
OC(CNc1ccccc1)Cn1c2ccc(Br)cc2c2cc(Br)ccc21 (stereo not given)	inactive
C/C=C(\C)C(=O)O[C@H]1CC2C(=C1C)[C@H]1OC(=O)[C@](C)(O)[C@]1(O)[C@H](OC(=O)CCC)C[C@@]2(C)OC(C)=O (stereo not given in full)	inactive
NNC(=O)c1nn(Cc2ccc(Cl)cc2Cl)c2ccccc12	inactive
N#Cc1ccc(N2CCN(C(=O)COc3ccc4[nH]cc(CCN)c4c3)CC2)cc1	inactive
C=C1[C@@H](O)[C@]2(O)OC[C@]34C2[C@]2(C)C(C[C@H]3OC(=O)[C@H](O)[C@@]14O)C(C)=CC(=O)[C@H]2O (stereo not given in full)	inactive
C[C@@H]1[C@H](O)[C@@H](C)/C=C/C=C/CC/C=C/C=C/C=C/C=C/[C@H](O[C@H]2O[C@@H](C)[C@H](O)[C@@H](N)[C@H]2O)C[C@@H]2O[C@](O)(C[C@@H](O)[C@H](O)CC[C@@H](O)C[C@@H](O)C[C@@H](O)CC(=O)O[C@H]1C)C[C@H](O)[C@H]2C(=O)O	inactive
O=C(N1CCCCC1Cc1ccccc1)n1cc(-c2ccc(-c3ccccc3)cc2)nn1 (stereo not given)	inactive
C[C@]12CC[C@H](O)C[C@@H]1CC[C@@H]1[C@@H]2CC[C@]2(C)[C@@H](C3=CC(=O)OC3)CC[C@]12O	inactive
